A selection: hits, their analogues and other compounds. The true share with any hit is near 11%.
HP1b chromo inh: blocks HP1-beta chromodomain binding to methylated histone tails | AlphaScreen HP1-beta / biotin-H3K9me3 peptide binding | Potency, µM (series often up to 114 µM), hits mostly inhibitors | 0.56% of 390,000 active | AID 540317; note: nearly all actives have a fitted effect of over 70% in size
Target sequence (P83916 whole entry, looked up): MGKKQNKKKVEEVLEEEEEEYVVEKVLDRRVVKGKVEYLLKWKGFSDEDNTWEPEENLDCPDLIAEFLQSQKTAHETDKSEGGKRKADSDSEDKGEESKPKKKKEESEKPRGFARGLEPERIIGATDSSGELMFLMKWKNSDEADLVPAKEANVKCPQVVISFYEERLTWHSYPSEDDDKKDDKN
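Compound inhibition of the preformed complex between 50 nM HP1-beta and 50 nM biotinylated H3K9me3 peptide was read by AlphaScreen. Buffer was PBS pH 7.4 with 0.01% Tween-20. Incubations ran 30 min at room temperature, with 10 ug/mL donor/acceptor beads.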
PLK1 PBD inh: blocks phosphopeptide binding to human PLK1 polo-box domain. Plk1 PBD binding of FITC phosphopeptide, fluorescence polarization. 2.8% of 360,000 active. Potency, µM, hits mostly inhibitors. P53350. AID 720504; note: series mostly up to about 57 µM; nearly all actives have a fitted effect of over 65% in size
VDR inh: inhibitors of human vitamin D receptor; P11473; VDR-SRC2-3 peptide fluorescence polarization, 2 h; Potency, µM, actives largely listed as inhibitors; 0.93% of 400,000 active
Target sequence (P11473 whole entry, looked up): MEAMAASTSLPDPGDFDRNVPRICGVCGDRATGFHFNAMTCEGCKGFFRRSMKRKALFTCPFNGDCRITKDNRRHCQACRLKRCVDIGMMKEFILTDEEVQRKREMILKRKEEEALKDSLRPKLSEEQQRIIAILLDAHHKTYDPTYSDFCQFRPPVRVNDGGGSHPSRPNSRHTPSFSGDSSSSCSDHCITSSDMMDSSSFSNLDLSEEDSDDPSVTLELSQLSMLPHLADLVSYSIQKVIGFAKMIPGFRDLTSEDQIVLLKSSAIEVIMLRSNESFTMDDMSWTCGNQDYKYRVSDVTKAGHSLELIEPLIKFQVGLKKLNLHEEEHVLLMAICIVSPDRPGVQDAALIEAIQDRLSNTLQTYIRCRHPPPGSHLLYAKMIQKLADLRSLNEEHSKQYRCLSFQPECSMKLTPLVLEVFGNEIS
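Fluorescence polarization assay measuring small-molecule disruption of VDR binding to the coregulator peptide SRC2-3. Compounds were pin-transferred (23 nl) into the reagent mix and incubated 2 h at room temperature before reading.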
BAZ2B inh: blocks human BAZ2B | AlphaScreen BAZ2B-H3K14Ac peptide displacement | 4.4% of 360,000 active | Q9UIF8 | Potency, µM (top dose mostly 114 µM), usual class: inhibitors; note: nearly all actives have a fitted effect of over 60% in size
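BAZ2B 50 nM plus b-H3(5-23)K14Ac 50 nM, PBS pH 7.4/0.01% Tween-20, 30 min RT; compound added (max 110 uM), 30 min RT; streptavidin donor/Ni-chelate acceptor beads 10 ug/mL final, 20 min dark; AlphaScreen read.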
JMJD2A Tudor: JMJD2A Tudor domain (human) inhibition | O75164 | AlphaScreen JMJD2A-Tudor / H3K4me3 peptide binding | Potency, µM (top dose mostly 114 µM), actives largely listed as inhibitors | 4.4% of 390,000 active | AID 504339; note: nearly all actives have a fitted effect of over 50% in size
G9a block: blocks human histone lysine methyltransferase G9a. Q96KQ7. G9a H3K9 monomethylation, AlphaScreen, 2 h. Potency, µM (doses to about 102 µM), hits mostly inhibitors. 8.8% of 350,000 active. AID 504332; note: nearly all actives have a fitted effect of over 75% in size
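G9a (20 nM) preincubated 15 min RT with compounds, then 500 nM biotinylated H3K9 peptide and 20 uM SAM added; 2 h RT reaction. Monomethyl-H3K9 product detected by AlphaScreen with anti-H3K9me1 antibody, streptavidin donor and anti-rabbit IgG acceptor beads.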
Of the large screens only hits and unclear results are named; the others gave an inactive call; ! = not confirmed by another sample. Calls come from the whole dose curve; as a rule, active = well fitted curve in the direction sought with a large enough effect; inconclusive = small, poorly fitted or top-dose-only effect, or another doubt; inactive = no such curve, though single readings can be large; an effect the other way counts as inactive or inconclusive.

CCOC(=O)C1CCN(C(=O)Cc2ccccc2OC)CC1	none
O=C(O)CCc1ccc(-c2ccccc2)n1-c1ccc(C(=O)O)cc1	VDR inh inconclusive, G9a block 14.1µM!
CCOC(=O)CCCNC(=O)CSc1nc2ccc(OCC)cc2[nH]1	none
C=CC[C@H]1CC(Cc2ccccc2)=C[C@H](CC=C)N1	HP1b chromo inh inconclusive, PLK1 PBD inh 23.8µM, VDR inh inconclusive, JMJD2A Tudor inconclusive, G9a block 44.7µM
Cc1nn(C(C)C(=O)N2CCOCC2)c(C)c1[N+](=O)[O-] (stereo not drawn)	PLK1 PBD inh inconclusive
CN1CCc2cc(O)c(O)cc2C1Cc1ccc(O)c(O)c1 (stereo not drawn)	none (no result: HP1b chromo inh, PLK1 PBD inh, BAZ2B inh, JMJD2A Tudor, G9a block)
COc1cc(/C=C/C(=O)NCCN2CCOCC2)cc(OC)c1OC	none
CCOc1ccc(C(=O)CCC(=O)N2CCN(c3ccc(O)cc3)CC2)cc1	VDR inh inconclusive (no result: BAZ2B inh, G9a block)
Sc1nnc(-c2ccc(Cl)cc2)n1Cc1ccccc1	none (no result: PLK1 PBD inh)
CCNC(=O)c1c(NC(=O)c2cc(=O)c3ccc(C)c(C)c3o2)sc2c1CCCC2	none (no result: PLK1 PBD inh)
COc1ccc([N+](=O)[O-])cc1NC(=O)CSCc1cc(C)cc(C)c1	PLK1 PBD inh 30µM, JMJD2A Tudor inconclusive
O=C(c1ccco1)N1CCC2(CCCN(c3ccncc3)C2)CC1	none (no result: HP1b chromo inh, PLK1 PBD inh, BAZ2B inh, JMJD2A Tudor)
COc1ccc(N2CCN(C(=O)C(OC(C)=O)c3ccccc3)CC2)cc1 (stereo not drawn)	G9a block 8.9µM
O=C(C(Cc1ccccc1)n1cccc1)N1CCCCC1 (stereo not drawn)	G9a block inconclusive
CCCCOc1ccccc1C(=O)Nc1nonc1-c1ccccc1	none (no result: PLK1 PBD inh)
c1ccc(-c2cc(-c3ccccc3)on2)cc1	PLK1 PBD inh 13.4µM, VDR inh inconclusive
NC(=O)C1(N2CCCCC2)CCN(C(=S)Nc2ccc(S(N)(=O)=O)cc2)CC1	PLK1 PBD inh 11µM (no result: G9a block)
CCCCCCCCCc1conc1C(=O)/C=C/c1ccco1	none (no result: HP1b chromo inh, VDR inh, BAZ2B inh, JMJD2A Tudor, G9a block)
O=C(O)CCc1ccc(-c2ccccc2)n1-c1cccc(C(=O)O)c1	BAZ2B inh inconclusive, JMJD2A Tudor inconclusive
COC(=O)C1=C(C)N(Cc2ccccc2)C(=O)/C1=C\c1ccco1	HP1b chromo inh inconclusive, VDR inh inconclusive, BAZ2B inh 18µM, JMJD2A Tudor inconclusive, G9a block 28µM
C/C(N)=C(/C#N)C(=O)COC(=O)c1ccccc1Oc1ccccc1	PLK1 PBD inh 26.7µM, VDR inh inconclusive, JMJD2A Tudor inconclusive
Cc1cccc(NC(=O)CN2C(=O)N/C(=C\c3ccc(-c4cccc(C(=O)O)c4)o3)C2=O)c1	PLK1 PBD inh inconclusive, G9a block 45µM
CCN1CCN(CCCNC(=O)C2CCCN(c3nnc(-n4cccc4)s3)C2)CC1 (stereo not drawn)	none
O=C(Nc1cc(S(=O)(=O)N2CCCCC2)ccc1N1CCCCC1)C1CC1	none
CCOC(=O)C1CCCN(C(=O)CCS(=O)(=O)c2cc3c(cc2Cl)NC(=O)CO3)C1 (stereo not drawn)	none (no result: PLK1 PBD inh)
O=C(Nc1ccncc1)C1CCN(S(=O)(=O)c2c(Cl)cccc2Cl)CC1	none
Clc1ccc(-c2csc(Nc3ccccc3)[n+]2Cc2ccco2)c(Cl)c1	HP1b chromo inh inconclusive, BAZ2B inh 25µM, G9a block 32µM
O=C(O)CN1C(=O)C2C3CC(C2C1=O)C1C(c2ccc(Cl)cc2)c2sc(=O)[nH]c2SC31 (stereo not drawn)	G9a block 50µM
O=C(O)COc1ccc(-c2nc(-c3ccccc3)c(-c3ccccc3)[nH]2)cc1	G9a block inconclusive
COc1ccc(OCc2n[nH]c(=S)o2)cc1	PLK1 PBD inh inconclusive, JMJD2A Tudor inconclusive, G9a block inconclusive
COCCNc1ncnc2ccc(-c3cccc(NS(C)(=O)=O)c3)cc12	VDR inh inconclusive (no result: HP1b chromo inh, PLK1 PBD inh, BAZ2B inh, JMJD2A Tudor)
C=CCn1c(C(C)NC(=O)c2cccc(C)c2)n[nH]c1=S (stereo not drawn)	JMJD2A Tudor 17.8µM, G9a block 28.2µM
CCc1nnc(NC(=O)CSc2nc3cc(OC)c(OC)cc3cc2C)s1	none (no result: G9a block)
C=C(C)[C@@H]1CCC2(C(=O)O)CC[C@]3(C)[C@H](CC[C@@H]4[C@@]5(C)CCC(=O)C(C)(C)[C@@H]5CC[C@]43C)[C@@H]12 (stereo partly drawn)	PLK1 PBD inh 13µM
O=c1c(C(c2ccc(Cl)cc2)c2c(O)nc3n(c2=O)CCCS3)c(O)nc2n1CCCS2	PLK1 PBD inh inconclusive
CC(=O)NC(=S)NNC(=O)COc1ccc([N+](=O)[O-])cc1	PLK1 PBD inh 21µM, G9a block 8.9µM
CCOC(=O)C1=C(C)NC(C)=C(C(=O)OCC)C1C(=O)OCC(=O)Nc1ccc(NC(C)=O)cc1	none (no result: HP1b chromo inh, VDR inh, BAZ2B inh, JMJD2A Tudor, G9a block)
CCN1CCN(CCCOc2ccccc2-c2ccccc2)CC1	BAZ2B inh 28µM, JMJD2A Tudor 22µM (no result: G9a block)
Cc1ccc(N2CCN(C(C(=O)Nc3c(C)cccc3C)c3cccc(F)c3)CC2)cc1 (stereo not drawn)	none (no result: HP1b chromo inh, VDR inh, BAZ2B inh, JMJD2A Tudor, G9a block)
CN(C)CCCN(Cc1ccccc1)C(=S)Nc1cccc(C(F)(F)F)c1	G9a block 70.8µM
CCNc1nc(NC(C)(C)C)nc(N(C#N)CC)n1	none (no result: G9a block)
COc1c(OC(C)=O)c(=O)n2c3ccccc3c3ccnc1c32	PLK1 PBD inh 23.8µM
COc1ccccc1/C=C1\SC(=S)N(N2C(=O)CCCC2=O)C1=O	HP1b chromo inh inconclusive, BAZ2B inh inconclusive, JMJD2A Tudor inconclusive, G9a block 20µM
CCC(=O)c1ccc(N2CCC(C)CC2)c(F)c1	none
Cc1ccc(-n2nc3ccc(NC(=O)C(C)C)cc3n2)cc1	PLK1 PBD inh inconclusive, BAZ2B inh inconclusive, G9a block 12.6µM
Cc1ccc(OCc2n[nH]c(=S)n2-c2ccc(Cl)cc2)cc1	JMJD2A Tudor inconclusive, G9a block 3.2µM
Cn1c(SCC#N)nnc1-c1cnccn1	G9a block 1.4µM
Cc1cc(O)cc(C)c1NS(=O)(=O)c1ccc2ccccc2c1	none
COc1ccc(C(=O)Nc2nnc(C(F)(F)F)s2)cc1	HP1b chromo inh inconclusive, PLK1 PBD inh 27µM, JMJD2A Tudor 56µM
C#CCN1C(=O)S/C(=C\c2ccc(-c3ccc(Cl)c(C(=O)O)c3)o2)C1=O	G9a block 45µM
CCOC(=O)c1c2c([nH]c(=S)c1C#N)CCCC2	PLK1 PBD inh inconclusive, VDR inh inconclusive, BAZ2B inh inconclusive, JMJD2A Tudor 8.9µM (no result: G9a block)
